Laboratory results published in PubChem BioAssay AID1159580 (chemical genetic matrix, 2015).
The campaign covered roughly 5,500 compounds. About 2,000 (36%) were called active. About 18% were inconclusive and are not listed. Rule as the data show it: active = normalized growth mostly below about 0.91 (no sharp cut-off); inconclusive = no clear call, values can overlap the other calls; inactive = mostly above about 0.92. This is one part of the list.

Assay: chemical genetic growth profiling, strain panel (AID 1159580);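 also: tested at 20 µM; growth read once vehicle control cultures reached saturation at 30 °C; 1 = growth at the plate median or of vehicle wells; lower values mean less growth of the strain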
Details: S. cerevisiae deletion strains, growth OD

Measured: normalized growth

C=C[C@@]1(C)CC(=O)[C@@]2(O)[C@](C)(O1)[C@@H](O)[C@@H](O)C1C(C)(C)CC[C@H](O)[C@@]12C (stereo partly drawn)
inactive: locus YHR030C, strain SLT2, stronger effect = lower value 0.962 | locus YHR079C, strain IRE1, stronger effect = lower value 0.971 | locus YJL095W, strain BCK1, stronger effect = lower value 0.989 | locus YJR066W, strain TOR1, stronger effect = lower value 0.957 | locus YLR113W, strain HOG1, stronger effect = lower value 0.992 | locus YNL183C, strain NPR1, stronger effect = lower value 0.995 | locus YOR231W, strain MKK1, stronger effect = lower value 0.992 | locus YPL256C, strain CLN2, stronger effect = lower value 0.976
